Assay outcomes from PubChem.
Only some compounds are listed: those with a hit (about 4.8% of all), similar ones and a draw of the others.
PfHsp90 yeast 2 – growth inhibition of yeast expressing Plasmodium Hsp90; S. cerevisiae expressing PfHsp90, BacTiter-Glo ATP, 48 h; yeast lacking PDR1 and PDR3 efflux regulators; inhibition, % at 9.4 µM; actives 0.32% (n = 310,000); AID 504621;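 active = every replicate shows inhibition above about 80%, whatever the replicate mean, limit read from the data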;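 also: 0% = DMSO neutral controls and 100% = 20 µM radicicol positive controls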
tim23-1 inh – growth inhibitors of tim23-1 mutant yeast | inhibition, % at 20 µM | actives 1.3% (n = 330,000) | S. cerevisiae tim23-1 growth, BacTiter-Glo luminescence, 24 h;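 active = growth inhibition of the mutant yeast at or above 50%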;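 also: temperature-sensitive mutant grown at 25 °C; plate controls were DMSO-treated mutant yeast for no effect and medium wells lacking yeast for full effect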
TIM10 inh – inhibits growth of TIM10 yeast strain; S. cerevisiae TIM10 strain growth, BacTiter-Glo luminescence, 24 h; actives 1.4% (n = 330,000); inhibition, % at 10 µM;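 active = inhibition of 40% or more at the single tested concentration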;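 also: wild-type TIM10 isogenic control strain grown at permissive 25 °C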
tim10-1 inh – tim10-1 yeast growth inhibition; S. cerevisiae tim10-1 ts strain growth, BacTiter-Glo, 24 h; inhibition, % at 20 µM; actives 2.2% (n = 330,000); AID 463190;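 active = inhibition of at least 40%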;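 also: mutant grown at 25 °C; 0% = DMSO wells with yeast and 100% = wells holding no yeast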
SKKanGAS inh – inhibitors of SKKanGAS S. pyogenes growth in kanamycin (SK-promoter or general growth effect); BacTiter-Glo, 6 h; inhibition, % at 7.5 µM; actives 1.3% (n = 300,000); AID 1662;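 active = mean replicate score, as percent of positive control median, at least 50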;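 also: strain carries kanamycin resistance gene driven by streptokinase promoter and grows in 40 µg/ml kanamycin; loss of luminescence reflects streptokinase promoter inhibition or plain growth inhibition; 0% = median of DMSO wells and 100% = positive control at its reference dose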
NALP1 yeast inh – inhibitors of NALP1 inflammasome in yeast; S. cerevisiae NALP1/ASC/caspase-1 growth, X-gal OD620, 72 h; inhibition, % at 10 µM; actives 0.61% (n = 280,000); AID 2071; in the data active = inhibition mostly above about 24%, no sharp cut-off; inactive = mostly below about 32%
* hit, by the source's call; nt = not tested or not shown.

SMILES	PfHsp90 yeast 2	tim23-1 inh	TIM10 inh	tim10-1 inh	SKKanGAS inh	NALP1 yeast inh
Cc1oc(=O)c(NC(=O)c2ccccc2)cc1C(N)=O	-31	4	4	5	nt	16
CCC(=O)N1c2ccc(S(=O)(=O)N3CCN(C)CC3)cc2CC1C (stereo not drawn)	-8	8	4	-11	2	34*
Cc1ccc(NC2=C(NC(=O)c3ccccc3)C(=O)c3ccccc3C2=O)cc1Cl	-8	41	22	29	74*	65*
Cc1ccc(C(O)(C(=O)NNc2ccc3ccccc3n2)c2ccc(C)cc2)cc1	-7	6	12	-2	71*	-10
CCOC(=O)c1c(-c2ccc(OC)cc2)csc1/N=C/C1=C(O)CCCC1=O	5	21	7	24	57*	32
CC(C)Oc1ccc(CNC(=S)Nc2ccccc2)cc1Cl	-11	35	11	37	-6	-8
CSCCC(NS(=O)(=O)c1ccc(Cl)cc1)C(=O)OCC(=O)c1ccc(F)cc1 (stereo not drawn)	-2	33	-2	-9	2	19
CCCN1Cc2cccc(C(=O)N3CCN(c4ccc(F)cc4)CC3)c2C1=O	-5	6	8	10	2	14
COc1ccc(-c2oc(NC(=O)CSc3ncn[nH]3)c(C#N)c2-c2ccc(OC)cc2)cc1	-22	-11	-25	-3	70*	11
O=C(COC(=O)c1ccccc1[N+](=O)[O-])Nc1nnc(-c2ccccc2)o1	nt	13	1	6	0	nt
Cc1csc(CNc2ncnc3ccc(-c4cccc(Cl)c4)cc23)c1	122*	38	-7	0	nt	nt
COc1ccccc1C(=O)N1c2ccccc2Sc2ccccc21	5	45	22	18	-5	33
CCCCCCCCCCCCCC(=O)NO	107*	nt	nt	nt	nt	nt
COc1ccccc1-n1c(SCC(=O)Nc2ccc(C)cc2)nc(O)cc1=O	-2	6	13	15	63*	-15
O=C(O)c1cc([N+](=O)[O-])ccc1NCCCc1ccccc1	-13	24	-6	1	25	nt
O=C(Nc1cccc(S(=O)(=O)N2CCCC2)c1)c1cc(-c2ccccn2)nc2ccccc12	-1	10	3	-7	4	-4
C[C@H]1COC2=C1C(=O)C(=O)c1c2ccc2c1CCCC2(C)C	-48	nt	nt	nt	86*	-1
O=C(c1cnn2c(C(F)(F)F)cc(-c3ccc(F)cc3)nc12)N1CCc2ccccc2C1	4	33	13	18	62*	-1
COc1ccc(S(=O)(=O)Nc2cc(Cl)ccc2-n2cncn2)cc1	13	9	6	10	nt	nt
CC(=O)NC[C@H]1CN(c2ccc(N3CCOCC3)c(F)c2)C(=O)O1	nt	25	3	13	107*	9
Cc1ccc(-n2ncc3c2CC(C)(C)CC3NC(=O)CCCN2CCCCC2=O)cc1 (stereo not drawn)	3	-7	-9	2	-5	0
CCn1cc(C2=NOC(C(=O)Nc3cc(OC)c(Cl)cc3OC)C2)c(C)n1 (stereo not drawn)	5	11	16	14	-11	33*
O=c1[nH]c2ccc(Cl)cc2c(-c2ccccc2)c1N1CCOCC1	4	10	9	19	-8	11
CCCCCCCC/C=C\CCCCCCCC(=O)NCCO	109*	12	-2	29	nt	nt
COc1ccc(/C=C/C(=O)C(C(N)=O)=C2SCCS2)cc1	-3	8	0	31	3	20
CNc1cnn(-c2ccccc2)c(=O)c1Cl	-18	30	0	-6	-2	8
O=C(CCN1C(=O)/C(=C/c2ccccc2Cl)SC1=S)NNC(=O)c1ccccc1O	-24	-5	5	3	60*	-7
CCOC(=O)c1sc(NC(=O)c2ccc(S(=O)(=O)N(C)C)cc2)cc1C	3	-2	3	14	4	41*
Cc1ccc2oc(=O)c3cc(C(=O)NCCCN4CCCCCC4)sc3c2c1	5	9	17	13	2	20
COc1ccccc1N=Nc1nc(-c2ccccc2)c(-c2ccccc2)[nH]1	5	nt	nt	nt	67*	3
